Assay outcomes as filed in PubChem.
The list is not random: actives were taken first. Their share in the collection is about 2.4%.
MEKK3 PB1 HTS: MEKK3-MEK5 PB1 interaction, increase or decrease. Q99759. bead-based flow cytometry, Alexa488-MEK5 binding to MEKK3; actives lie on both sides; 0 = blocked by unlabeled MEK5, 100 = vehicle. binding response (% of control), % at 10 µM. hit rate 1.4% among 290,000. AID 1529;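 active means binding response more than 3 SD above or below the average of its plate-row segment, actives on both sides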;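 further: Alexa488 bead fluorescence after subtracting the streptavidin-only scavenger bead signal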
Target sequence (Q99759 whole entry, looked up): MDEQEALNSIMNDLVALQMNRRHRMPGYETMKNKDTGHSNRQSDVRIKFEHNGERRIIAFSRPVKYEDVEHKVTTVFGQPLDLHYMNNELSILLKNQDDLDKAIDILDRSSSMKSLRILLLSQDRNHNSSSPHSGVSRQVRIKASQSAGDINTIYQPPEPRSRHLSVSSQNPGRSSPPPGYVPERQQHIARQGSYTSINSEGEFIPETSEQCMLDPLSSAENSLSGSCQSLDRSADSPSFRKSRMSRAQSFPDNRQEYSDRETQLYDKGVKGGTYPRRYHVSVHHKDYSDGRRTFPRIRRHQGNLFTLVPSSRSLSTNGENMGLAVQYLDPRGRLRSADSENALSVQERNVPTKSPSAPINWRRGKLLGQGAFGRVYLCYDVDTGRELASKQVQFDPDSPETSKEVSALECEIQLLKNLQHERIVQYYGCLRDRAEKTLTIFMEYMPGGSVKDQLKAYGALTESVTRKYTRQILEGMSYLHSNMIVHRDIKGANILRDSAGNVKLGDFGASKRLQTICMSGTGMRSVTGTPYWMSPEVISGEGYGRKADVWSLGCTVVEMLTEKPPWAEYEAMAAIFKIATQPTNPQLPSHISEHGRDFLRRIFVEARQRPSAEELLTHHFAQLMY
Arbovirus inh: blocks arbovirus infection; AID 1251; inhibition, % at 10 µM; hit rate 0.37% among 200,000; arbovirus infection cell-based antiviral screen; in the data active means inhibition above about 30%
MEKK2mut PB1 HTS: signal of MEK5 binding to mutant human MEKK2 PB1 domain | bead flow cytometry, Alexa488-MEK5 binding to MEKK2 mutant | percent response, % at 10 µM | hit rate 0.35% among 290,000 | AID 1530; in the data active means percent response above about 24%, passing the limit was not always enough
Pf gametocyte: kills late stage P. falciparum gametocytes | P. falciparum stage V gametocytes, ATP luminescence, 24 h | inhibition, % at 10.9 µM | hit rate 0.065% among 150,000;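 active means inhibition above the mean plus 3 SD of compounds within the control limits, set per campaign, cut at about 38% in these data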;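 further: 0% = DMSO wells and 100% = medium only without gametocytes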
MEKK2wt PB1 HTS: raises or lowers MEK5 binding to wildtype human MEKK2 PB1 domain; hit rate 1.1% among 290,000; bead flow cytometry, Alexa488-MEK5 binding to MEKK2 WT; actives lie on both sides; Q9Y2U5; binding response (% of control), % at 10 µM; in the data active means binding response below about 67% or above about 130%
MEKK2wt confirm: raises or lowers MEK5 binding to wildtype human MEKK2, retest. hit rate 2.4% among 5,900. binding response (% of control), % at 10 µM. bead flow cytometry, Alexa488-MEK5 binding to MEKK2 WT; actives lie on both sides. AID 1892. shares compounds with MEKK3 PB1 HTS; in the data active means binding response below about 16% or above about 210%; inactive means in between
MEKK2mut-MEK5: signal of MEK5 binding to mutant human MEKK2, retest; hit rate 2% among 5,900; percent response, % at 10 µM; bead flow cytometry, Alexa488-MEK5 binding to MEKK2 mutant; shares compounds with MEKK3 PB1 HTS; AID 1893; in the data active means percent response mostly above about 71%, no sharp cut-off; inactive means mostly below about 38%;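 further: higher means compound restores mutant binding toward wildtype level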
MEKK3-MEK5 inh: MEKK3-MEK5 PB1 inhibition, single concentration confirmation; shares compounds with MEKK3 PB1 HTS; bead flow cytometry, Alexa488-MEK5 binding to MEKK3; hits give low values; binding response (% of control), % at 10 µM; hit rate 1.8% among 5,900; AID 1894;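 active means binding response below 72% of control, or above a set upper limit, though filed actives all read lower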;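 further: 100% = DMSO only wells and 0% = binding blocked by excess unlabeled MEK5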
* hit, by the source's call; · = no result given; [ ] = another dose, or the depositor's remark.

SMILES | MEKK3 PB1 HTS | Arbovirus inh | MEKK2mut PB1 HTS | Pf gametocyte | MEKK2wt PB1 HTS | MEKK2wt confirm | MEKK2mut-MEK5 | MEKK3-MEK5 inh
COc1ccc(OC)c(NC(=O)c2cc3ccccc3cc2OC)c1 | 103.0 | · | 28.0* | -27.9 | 106.0 | 109.0 | 4.0 | 104.0
O=C(CCCOc1ccc(Cl)cc1Cl)N/N=C/c1ccccc1 | 125.0 | 15.3 | -1.0 | 21.5 | 105.0 | · | · | ·
CCCCC(=O)N(c1ccc(C(=O)O)cc1)c1nc(-c2ccc(Cl)cc2)c(CC)s1 | 3.0*[inhibitor] | 14.1 | -60.0 | 0.0 | 3.0*[inhibitor] | 93.0 | -7.0 | 104.0
N#Cc1ccc(NC(=O)CNc2cc(S(=O)(=O)N3CCOCC3)ccc2NCC2CCCO2)cc1 (centres undefined) | 5.0*[inhibitor] | -4.2 | -18.0 | 7.7 | 7.0*[inhibitor] | 104.0 | 2.0 | 107.0
Cn1c(SCC(=O)N2c3ccccc3Sc3ccccc32)nc2ccccc21 | 102.0 | -1.5 | -1.0 | -21.6 | 96.0 | · | · | ·
C=CCOc1nc2c(c(=O)n(C)c(=O)n2C)n1Cc1c(Cl)cccc1Cl | 81.0*[inhibitor] | 3.5 | -6.0 | · | 89.0 | 100.0 | -4.0 | 104.0
CC(C)c1nnc(NC(=O)C2CCCN2C(=O)Nc2ccccc2F)s1 (centres undefined) | 151.0* | 6.5 | 7.0 | -4.1 | 129.0 | 100.0 | -3.0 | 100.0
COc1ccc(N=C2SC(C(=O)Nc3ccc(C(=O)O)cc3)CC(=O)N2Cc2cccs2)cc1 (centres undefined) | 131.0* | · | 24.0 | 21.9 | 122.0 | 104.0 | 2.0 | 107.0
Cc1ccc(/C=C/C(=O)NC2CCS(=O)(=O)C2)cc1 (centres undefined) | 104.0 | 6.8 | 0.0 | -2.0 | 101.0 | · | · | ·
CN(Cc1ccccc1O)CC1CCCN(CCc2ccc(Cl)cc2)C1 (centres undefined) | 105.0 | · | 11.0 | 0.0 | 126.0 | · | · | ·
O=c1cc(CO)oc(CN2CCN(Cc3ccccc3)CC2)c1O | 116.0 | 3.0 | 14.0 | · | 135.0* | 101.0 | 0.0 | 99.0
CCC1=NC(c2ccc(OC)c(OC)c2)N(O)C1(C)C (centres undefined) | 106.0 | 1.9 | -1.0 | -6.0 | 104.0 | · | · | ·
Cc1ccc(NC(=O)C(=O)NCCc2c[nH]c3ccccc23)c(C)c1 | 95.0 | -7.5 | -5.0 | 15.8 | 99.0 | · | · | ·
CS(=O)(=O)N(CCCC(=O)N1CCCCCC1)c1cccc(Cl)c1 | 119.0 | · | 37.0* | · | 122.0 | 102.0 | -3.0 | 100.0
COc1ccc(/C=C(/NC(=O)c2ccc(OC)cc2)C(=O)NCCc2c[nH]c3ccccc23)cc1 | 91.0 | -0.8 | -2.0 | -9.2 | 91.0 | · | · | ·
Cc1ccc(-n2c([S-])c(C(=O)Nc3ccc(OC(F)F)cc3)[n+]3ccc(C(=O)NCCO)cc23)cc1C | 86.0 | -10.3 | -10.0 | -3.1 | 63.0*[inhibitor] | 84.0 | -9.0 | 99.0
Cc1ccc2c(c1)c1c3n2CCN(CC(O)CNC(C)C)C3CCC1 (centres undefined) | 107.0 | · | 12.0 | · | 169.0* | 119.0 | 4.0 | 98.0
O=C(CC1C(=O)NCCN1Cc1ccccc1)NCCC1=CCCCC1 (centres undefined) | 105.0 | · | 12.0 | · | 119.0 | · | · | ·
CCc1ccc(-c2nc(CN3CCC(C(=O)NCc4ccccc4OC)CC3)c(C)o2)cc1 | 104.0 | -5.5 | 16.0 | 1.7 | 156.0* | 114.0 | 3.0 | 104.0
CCOc1ccc(NC(=O)CN2CCN(CC(=O)Nc3cc(OC)cc(OC)c3)CC2)cc1 | 113.0 | -4.8 | 25.0* | 1.3 | 115.0 | 105.0 | -3.0 | 104.0
O=C1Cc2ccccc2Sc2cc(OCCCN3CCCCC3)ccc21 | 75.0*[inhibitor] | -9.8 | 1.0 | -0.4 | 108.0 | 118.0 | -1.0 | 99.0
O=C(O)C(c1ccccc1)C(c1ccccc1)c1ccccc1 (centres undefined) | 90.0 | 1.2 | -2.0 | -3.4 | 96.0 | · | · | ·
CCC(C)[C@H](NC(=O)Nc1cccc(Br)c1)C(=O)OC (some centres undefined) | 91.0 | 4.4 | -3.0 | -39.1 | 89.0 | · | · | ·
COc1ccc2cc1Oc1ccc(cc1)CC1c3c(cc(OC)c4c3Oc3cc5c(cc3O4)CCNC5C2)CCN1C (centres undefined) | 75.0 | · | 30.0* | · | 186.0* | 174.0 | 50.0 | 107.0
COCCNC(=O)Cn1cc(/C=C(\C#N)C(=O)NC2CCCC2)c2ccccc21 | 100.0 | · | 0.0 | -8.7 | 99.0 | · | · | ·
SMILES | MEKK3 PB1 HTS | Arbovirus inh | MEKK2mut PB1 HTS | Pf gametocyte | MEKK2wt PB1 HTS | MEKK2wt confirm | MEKK2mut-MEK5 | MEKK3-MEK5 inh
COC(=O)/C=c1/sc2nc3ccccc3n2c1=O | 80.0*[inhibitor] | 6.2 | -15.0 | · | 81.0 | 98.0 | -4.0 | 98.0
CCCCOc1ccc(N2C(=O)CC(NCCc3ccc(S(N)(=O)=O)cc3)C2=O)cc1 (centres undefined) | 122.0* | 1.3 | 5.0 | · | 119.0 | 111.0 | 7.0 | 105.0
CCOC(=O)C(=Cc1ccc(Br)cc1)C(=O)OCC | 103.0 | · | 2.0 | · | 105.0 | · | · | ·
O=C(NN=C1CCCC1)c1cc(Cl)cc(Cl)c1O | 107.0 | · | 2.0 | 3.7 | 104.0 | · | · | ·
c1ccc(-c2nc(C3CCCCC3)no2)cc1 | 85.0 | -2.7 | -5.0 | · | 88.0 | · | · | ·
CC1=N/C(=C\c2ccc([N+](=O)[O-])cc2)C(=O)N1c1cc(Cl)ccc1C | 90.0 | -1.4 | -3.0 | · | 52.0*[inhibitor] | 81.0 | -17.0 | 95.0
O=C(Nc1c(O)c2ccccc2[nH]c1=O)c1ccco1 | 85.0 | · | 3.0 | 9.1 | 92.0 | · | · | ·
Cc1cccc(C)c1NC(=O)C1(N(Cc2ccco2)C(=O)CC2NC(=O)NC2=O)CCCC1 (centres undefined) | 3.0*[inhibitor] | 12.5 | -16.0 | -49.8 | 3.0*[inhibitor] | 104.0 | 6.0 | 109.0
CCOc1ccc(N/C(SCc2cccc([N+](=O)[O-])c2)=C(/C#N)C(N)=O)cc1 | 96.0 | -11.2 | -9.0 | -1.3 | 87.0 | · | · | ·
COC(=O)c1ccc(-n2nnnc2SCC(=O)Nc2cc(OC)ccc2OC)cc1 | 95.0 | 3.5 | -11.0 | -11.4 | 89.0 | · | · | ·
CCN(CC)CCN1c2ccccc2Sc2ccc3ccccc3c21 | 90.0 | · | 18.0 | · | 136.0* | 120.0 | 9.0 | 104.0
Cc1ccc(/C=N/NC(=O)Cn2nnc(N)n2)o1 | 89.0 | · | -19.0 | 7.5 | 90.0 | · | · | ·
CCCCN(C)CCNC(=O)c1ccc(Cn2c(=S)[nH]c3ccc(Br)cc3c2=O)cc1 | 108.0 | -23.5 | 34.0 | 9.6 | 171.0* | 191.0 | 55.0 | 114.0
Cc1ccc2c(c1)c1c3n2CCN(CC(N)=O)C3CCC1 (centres undefined) | 100.0 | · | 0.0 | 1.4 | 105.0 | · | · | ·
COC(=O)c1c(-c2ccc(C(C)(C)C)cc2)csc1NC(=O)C1C2CCC(O2)C1C(=O)O (centres undefined) | 75.0*[inhibitor] | -6.4 | -1.0 | -32.6 | 92.0 | 99.0 | -1.0 | 105.0
N#Cc1ccc(OS(=O)(=O)c2ccc(-c3ccon3)s2)cc1 | 100.0 | · | 0.0 | · | 95.0 | · | · | ·
